Only some compounds are listed: those with a hit (about 0.25% of all), similar ones and a draw of the others.
USP2a inh: qHTS Assay for Inhibitors of Ubiquitin-specific Protease USP2a Using CHOP2 as the Reporter | AID 463254, 2010 | 330,000 compounds, 0.01% hits | USP2 core, Ub-CHOP2 coupled fluorogenic reporter, 485/531 | Potency, µM (top dose mostly 38.3 µM), inactives show top-dose activity change, negative = inhibition, most hits filed as inhibitors | Ubiquitin carboxyl-terminal hydrolase 2 (Homo sapiens), O75604;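 note: plate controls were DMSO wells for no effect and full inhibition by NEM control for full effect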
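Cell-free coupled assay: 10nM USP2 core preincubated 30min RT with compound in Tris-HCl pH 8.0/CaCl2/CHAPS buffer, then 25nM Ub-CHOP2 and 25nM reporter substrate; fluorescence (Ex 485/Em 531) read after 60min RT, normalized to NEM inhibition, concentration-response curves fitted.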
Chronic BCR inh: qHTS Assay to Find Inhibitors of Chronic Active B-Cell Receptor Signaling; AID 493014, 2011; 340,000 compounds, 0.05% hits; ABC-DLBCL IkBa-CBG/CBR reporter, luminescence ratio, 4 h; Potency, µM (top dose mostly 46.1 µM), for inactives: top-dose activity change, negative = inhibition, actives largely listed as inhibitors; active = well fitted inhibition curve with a large enough effect in the signal ratio, with a control signal flat, not every such curve was filed as active; inconclusive = small, poorly fitted or top-dose-only effect, or effect the other way, or a change in a side signal; the % refers to the signal ratio;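 note: plate controls were basal doxycycline-induced cells for no effect and cells given 10 µM MG132 for full effect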
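Cell line TMD8 (human ABC DLBCL), stably expressing tet-inducible CBG68-IkBa fusion and CBR; IMDM/0.5% FBS; cpd up to 46 uM; dox induction, 4 h, 37C/5% CO2; dual luminescence; green/red ratio; MG132 control.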
Tb PGK inh: qHTS Assay to Find Inhibitors of Phosphoglycerate Kinase; AID 602233, 2012; Phosphoglycerate kinase, glycosomal (Trypanosoma brucei brucei), P07378; Potency, µM (doses to about 57.5 µM), inactives show top-dose activity change, negative = inhibition, actives largely listed as inhibitors; 380,000 compounds, 0.043% hits; PGK/GAPDH coupled, Kinase-Glo luminescence, 60 min; note: nearly all actives have a fitted effect of over 60% in size
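Recombinant glycosomal PGK reaction used 1,3-bisphosphoglycerate generated in-well by GAPDH (100nM final) in 100mM TEA pH 7.6, 5mM MgCl2, 0.01% Tween-20. After 60 minutes at room temperature, ATP was read by Kinase-Glo Plus luminescence end-point.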
Tb PFK block: qHTS Assay to Find Inhibitors of T. brucei phosphofructokinase. ATP-dependent 6-phosphofructokinase (Trypanosoma brucei brucei), O15648. T. brucei PFK, ADP-Glo luminescence. Potency, µM (titrated, usually from 57.5 µM), for inactives: at the top dose activity, negative = inhibition, actives largely listed as inhibitors. 330,000 compounds, 0.17% hits. AID 485367, 2010;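 note: 0% = uninhibited 1x PFK enzyme wells and -100% = no-enzyme wells; nearly all actives have a fitted effect of over 60% in size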
Target sequence (O15648 whole entry, looked up): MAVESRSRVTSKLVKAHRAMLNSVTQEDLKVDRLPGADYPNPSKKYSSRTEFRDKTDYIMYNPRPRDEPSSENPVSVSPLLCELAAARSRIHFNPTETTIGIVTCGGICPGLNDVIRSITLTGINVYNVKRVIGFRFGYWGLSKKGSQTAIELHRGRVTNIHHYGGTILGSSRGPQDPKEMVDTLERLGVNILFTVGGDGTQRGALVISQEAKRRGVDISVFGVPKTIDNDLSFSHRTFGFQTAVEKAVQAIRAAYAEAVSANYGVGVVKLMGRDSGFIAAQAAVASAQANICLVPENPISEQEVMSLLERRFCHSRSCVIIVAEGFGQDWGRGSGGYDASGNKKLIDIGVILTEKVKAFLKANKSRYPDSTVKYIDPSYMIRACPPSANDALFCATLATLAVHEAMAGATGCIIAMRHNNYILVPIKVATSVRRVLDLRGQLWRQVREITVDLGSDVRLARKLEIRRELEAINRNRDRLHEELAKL
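In TEA buffer at pH 8.0 with 5 mM MgCl2, enzyme (1.25 nM) converted F6P (0.5 mM) and ATP (0.1 mM) for 45 min at room temperature. ADP product was read by luciferase luminescence.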
RGS4 inhibitor: Inhibitors of Regulator of G Protein Signaling (RGS) 4: qHTS. Transcreener GDP fluorescence polarization, RGS4-accelerated GTP hydrolysis. Potency, µM (highest dose often 114 µM), inactives show top-dose activity change, negative = inhibition, most hits filed as inhibitors. 390,000 compounds, 0.039% hits; note: nearly all actives have a fitted effect of over 75% in size
Target sequence (P49798 whole entry, looked up): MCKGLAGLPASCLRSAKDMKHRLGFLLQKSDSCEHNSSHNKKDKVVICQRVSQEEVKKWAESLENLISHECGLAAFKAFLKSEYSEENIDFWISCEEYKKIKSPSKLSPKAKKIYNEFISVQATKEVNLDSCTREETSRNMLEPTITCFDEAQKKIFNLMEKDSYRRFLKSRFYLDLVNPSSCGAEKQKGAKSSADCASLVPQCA
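MLSMR compounds (23 nl, pin-transferred) preincubated 10 min at room temperature with a 500nM (2x) first reagent, then RGS4 at 900nM (2x) plus Transcreener GDP mix added; fluorescence polarization (620/688 nm) read before and after 90 min at 30 °C.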
An asterisk follows results filed as active; [ ] = dose if it differs, or a comment. Unless noted, calls come from the whole dose curve; as a rule, active = well fitted curve in the direction sought with a large enough effect; inconclusive = small, poorly fitted or top-dose-only effect, or another doubt; inactive = no such curve, though single readings can be large; an effect the other way counts as inactive or inconclusive. Unless noted, % is set by controls: 0 for no effect and ±100 for the full control effect; potency is the fitted concentration of half-maximal effect.

COc1cccc(C(=O)O/N=C(\N)c2ccccn2)c1 was read as USP2a inh -2%, Chronic BCR inh inconclusive, Tb PGK inh 14µM*, Tb PFK block inconclusive and RGS4 inhibitor 9%.
`N/C(=N\OC(=O)c1ccc2ccccc2c1)c1ccccn1` gave USP2a inh 0%, Chronic BCR inh inconclusive, Tb PGK inh inconclusive, Tb PFK block -8% and RGS4 inhibitor -13%.
For Cc1ccc(NC(=O)CN2C(=O)S/C(=C/c3ccc(-c4cc(C(=O)O)ccc4C)o3)C2=O)cc1C the results were USP2a inh 0%, Chronic BCR inh inconclusive, Tb PGK inh 20µM*, Tb PFK block inconclusive and RGS4 inhibitor inconclusive.
For N=C1C(c2nc3ccccc3c(=O)[nH]2)=C(O)CN1CCc1ccccc1 the results were USP2a inh 0.79µM*, Chronic BCR inh 16%, Tb PGK inh -9%, Tb PFK block 2% and RGS4 inhibitor 11%.
`CC(=O)OCON[N+]([O-])=NC1CCCCC1` gave RGS4 inhibitor -23%.
Screening CC(=O)Nc1ccc(NC(=O)CN2C(=O)CCc3cc(S(=O)(=O)N4CCCCC4)ccc32)cc1 returned Tb PGK inh inactive and RGS4 inhibitor -6%.
COC(=O)c1ccc(-c2ccc(C3C4C=CCC(C)C4C(=O)N3Cc3ccccc3)c(F)c2)cc1 (stereo not drawn) was read as RGS4 inhibitor 3%.
`COc1ccc(C2C=C3CN(C(=O)OC(C)(C)C)S(=O)(=O)C3CC2OC(=O)c2cccc(C)c2)cc1` (stereo not drawn) gave RGS4 inhibitor -13%.
For COC(=O)c1ccccc1NC(=O)/C=C/c1cc(OC)c(OC)c(OC)c1 the results were USP2a inh -4%, Chronic BCR inh 16µM*, Tb PGK inh 1%, Tb PFK block 1% and RGS4 inhibitor -27%.
`Cc1cccc(NC(=O)CNC(=O)c2cccc(-n3cccc3)c2)c1C` gave USP2a inh 1%, Chronic BCR inh -10%, Tb PGK inh inconclusive, Tb PFK block 21µM* and RGS4 inhibitor -36%.
Screening O=CC(O)C1OC(=O)C(O)C1O (stereo not drawn) returned Tb PGK inh 6.3µM* and RGS4 inhibitor 6%.
For O=[N+]([O-])c1ccc2c(c1)S(=O)(=O)C=C2 the results were RGS4 inhibitor 21µM*.
Screening CC(=O)c1ccc(NC(=O)CN2C(=O)CCc3cc(S(=O)(=O)N4CCC(C)CC4)ccc32)cc1 returned Tb PGK inh 25µM* and RGS4 inhibitor 0%.
For Cc1ccc(S(=O)(=O)NCC(Nc2cccc(Cl)c2)c2ccccc2)cc1 (stereo not drawn) the results were Tb PGK inh 10% and RGS4 inhibitor 13%.
Screening O=C(Nc1cc(-c2ccc(F)c(F)c2)no1)c1ccccc1F returned Tb PGK inh inactive and RGS4 inhibitor 15%.
For O=C(O)c1cc(-c2ccc(/C=c3\sc4nc5ccc(Br)cc5n4c3=O)o2)ccc1Cl the results were USP2a inh -1%, Chronic BCR inh 0% and Tb PFK block 0.85µM*.
Screening Cc1cccc(NC(=O)CN2C(=O)S/C(=C\c3ccc(-c4cccc(C(=O)O)c4C)o3)C2=O)c1 returned USP2a inh 0%, Chronic BCR inh inconclusive, Tb PGK inh inactive, Tb PFK block -1% and RGS4 inhibitor -30%.
Screening COc1ccc(C2CC(c3ccccc3)Oc3cc(OC)ccc32)cc1 (stereo not drawn) returned RGS4 inhibitor -27%.
For COc1ccc(/C=C/C(=O)Nc2ccccc2C(=O)O)cc1OC the results were USP2a inh 2%, Chronic BCR inh inconclusive, Tb PGK inh -10%, Tb PFK block inconclusive and RGS4 inhibitor -8%[56.9 µM].
NNC(=O)/C(=C/c1cccs1)NC(=O)c1ccccc1Cl was read as USP2a inh 0%, Chronic BCR inh 11µM*, Tb PGK inh inactive, Tb PFK block 1% and RGS4 inhibitor 10%.
CN(C(=O)c1ccoc1)c1ccccc1I was read as RGS4 inhibitor 13%.
Screening COCCN(Cc1cc2cc(C)cc(C)c2nc1Cl)C(=O)Nc1ccccc1 returned USP2a inh 4%, Chronic BCR inh 16µM*, Tb PFK block 1% and RGS4 inhibitor -7%.
For O=C(CS(=O)c1ccccc1[N+](=O)[O-])Oc1ccc(Br)cc1 (stereo not drawn) the results were USP2a inh 0%, Chronic BCR inh 5%, Tb PGK inh 6%, Tb PFK block -9% and RGS4 inhibitor -21%.
CS(=O)(=O)c1ccc(S(=O)CC(=O)Oc2ccc(Cl)cc2)c([N+](=O)[O-])c1 (stereo not drawn) was read as USP2a inh -6%, Chronic BCR inh 18µM*, Tb PGK inh inactive, Tb PFK block -26% and RGS4 inhibitor inconclusive.
Screening O=c1cc(-c2ccc(O)cc2)oc2cccc(O)c12 returned RGS4 inhibitor 2.1µM*.
Screening O=C(N/N=C/c1ccccc1O)NC12CC3CC(CC(C3)C1)C2 returned USP2a inh -4%, Chronic BCR inh 3%, Tb PGK inh 13%, Tb PFK block 10% and RGS4 inhibitor -12%.
Screening Cc1cc([N+](=O)[O-])ccc1N returned USP2a inh 1%, Chronic BCR inh inconclusive, Tb PGK inh inactive, Tb PFK block -14% and RGS4 inhibitor -26%.
Cc1cccc(NC(=O)CNCC(=O)Nc2cccc(C)c2C)c1C was read as USP2a inh 4%, Chronic BCR inh -1%, Tb PGK inh -8%, Tb PFK block -12% and RGS4 inhibitor 9%.
Screening O=C(O)C1=CC(=C(c2ccc(O)c(C(=O)O)c2)c2ccc(O)c(C(=O)O)c2)C=CC1=O returned USP2a inh 1.1µM*, Chronic BCR inh inconclusive, Tb PFK block inconclusive and RGS4 inhibitor 11µM*.
Screening O=C(N/N=C/c1cc(Cl)cc([N+](=O)[O-])c1O)NC12CC3CC(CC(C3)C1)C2 returned USP2a inh 2%, Chronic BCR inh 0%, Tb PGK inh 11µM*, Tb PFK block -3% and RGS4 inhibitor -10%.
Screening Cc1ccc(S(=O)(=O)NC(=S)c2ccccc2)cc1 returned Tb PGK inh 7% and RGS4 inhibitor -2%.
Screening CC/C=C/[C@@H](c1ccccc1)[C@H](C)C(O)CC(=O)SC(C)(C)C (stereo partly drawn) returned RGS4 inhibitor 5%.

Screening results from PubChem BioAssay.
